Experimental data published in PubChem BioAssay.
For some assays here: Potency and affinity values are given separately. The source made the active and inactive calls. Unless noted, no rule for the calls is given here.

What was measured:
[1] = antimalarial activity against Dd2 strain (AID 2302;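 active = growth inhibition above 50% at the single 2 µM test dose, taken to imply half-maximal potency below 2 µM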;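 also: 0% = DMSO untreated growth and 100% = chloroquine plus artemisinin killed control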); details: P. falciparum Dd2 in RBCs, LDH growth readout, 72 h; at 2 µM; hits give high values
[2] = human hepatoma cell viability loss – ATP luminescence, cytotoxicity control for P. falciparum antimalarial project, primary screen (AID 2303;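 active = inhibition above 50%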;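 also: 0% = DMSO wells and 100% = digitonin-killed cells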); details: HepG2 viability, 24-48 h, at 10 µM, hits give high values
[3] = molecular target: L-lactate dehydrogenase (Plasmodium falciparum (isolate CDC / Honduras)) (UniProt Q27743); assay: PfLDH activity inhibition – cell lysate, 3D7 strain, counter-screen for P. falciparum growth inhibition project (AID 2304);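 also: 0% = vehicle and 100% = reference inhibitor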; details: P. falciparum 3D7 crude extract, LDH APAD/NBT absorbance; at 2 µM; hits give high values
[4] = inhibition of 3D7 malaria parasite growth – strain 3D7 (AID 2306);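 also: 0% = DMSO wells and 100% = chloroquine plus artemisinin control wells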; details: P. falciparum 3D7 erythrocytic growth, LDH absorbance, 72 h; at 2 µM; hits give high values
[5] = molecular target: Calcium-dependent protein kinase 1 (Plasmodium falciparum (isolate 3D7)) (UniProt P62344); assay: PfCDPK1 kinase inhibitors, biochemical, TCAMS library (AID 1159585; cut-off not given, nearly all actives have IC50 up to about 0.98 µM;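 also: inhibitors leave more ATP so luminescence rises with inhibition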); details: recombinant PfCDPK1, Kinase-Glo ATP depletion luminescence
[6] = molecular target: Plasmodium falciparum protein kinase 6 (PK6, PF3D7_1337100) (UniProt Q8IDW1); assay: PfPK6 kinase inhibitors, biochemical, TCAMS library (AID 1159586); details: recombinant PfPK6, Kinase-Glo ATP depletion luminescence
[7] = molecular target: Protein kinase 7 (PK7), Plasmodium falciparum 3D7 (PF3D7_0213400) (UniProt Q7YTF7); assay: inhibition of Plasmodium PK7 catalytic activity – biochemical, TCAMS antimalarial set, Kinase-Glo luminescence (AID 1159587); details: recombinant PfPK7, Kinase-Glo ATP depletion luminescence
[8] = molecular target: Calcium-dependent protein kinase 4 (Plasmodium falciparum (isolate 3D7)) (UniProt Q8IBS5); assay: PfCDPK4 kinase inhibitors, biochemical, TCAMS library (AID 1159588; cut-off not given, nearly all actives have IC50 up to about 0.91 µM); details: recombinant PfCDPK4, Kinase-Glo ATP depletion luminescence
Calcium-dependent protein kinase 4 (Plasmodium falciparum (isolate 3D7)), sequence (Q8IBS5 whole entry, looked up): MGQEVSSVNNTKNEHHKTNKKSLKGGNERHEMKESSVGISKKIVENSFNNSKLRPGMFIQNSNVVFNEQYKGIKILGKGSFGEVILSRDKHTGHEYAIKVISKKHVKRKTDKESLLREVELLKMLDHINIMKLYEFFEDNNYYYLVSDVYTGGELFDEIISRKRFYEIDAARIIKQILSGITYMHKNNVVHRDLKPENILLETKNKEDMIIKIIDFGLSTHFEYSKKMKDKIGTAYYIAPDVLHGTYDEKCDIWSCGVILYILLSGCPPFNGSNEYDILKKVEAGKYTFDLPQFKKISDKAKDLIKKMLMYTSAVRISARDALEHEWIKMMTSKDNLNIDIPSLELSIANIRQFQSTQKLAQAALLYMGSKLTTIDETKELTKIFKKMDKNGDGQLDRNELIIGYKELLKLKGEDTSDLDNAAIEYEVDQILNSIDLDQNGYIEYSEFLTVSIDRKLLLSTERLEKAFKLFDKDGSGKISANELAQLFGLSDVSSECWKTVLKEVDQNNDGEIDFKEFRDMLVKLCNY

L-lactate dehydrogenase (Plasmodium falciparum (isolate CDC / Honduras)), sequence (Q27743 whole entry, looked up): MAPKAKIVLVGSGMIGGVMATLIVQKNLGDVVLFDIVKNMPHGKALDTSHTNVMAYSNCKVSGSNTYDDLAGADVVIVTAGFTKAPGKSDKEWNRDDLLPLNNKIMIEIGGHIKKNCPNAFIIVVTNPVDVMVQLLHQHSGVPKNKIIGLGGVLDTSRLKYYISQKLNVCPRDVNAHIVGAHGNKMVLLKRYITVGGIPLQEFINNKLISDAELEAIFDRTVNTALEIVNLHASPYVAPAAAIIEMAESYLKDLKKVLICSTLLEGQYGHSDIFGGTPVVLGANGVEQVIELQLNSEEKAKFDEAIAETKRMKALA
Calcium-dependent protein kinase 1 (Plasmodium falciparum (isolate 3D7)), sequence (P62344 whole entry, looked up): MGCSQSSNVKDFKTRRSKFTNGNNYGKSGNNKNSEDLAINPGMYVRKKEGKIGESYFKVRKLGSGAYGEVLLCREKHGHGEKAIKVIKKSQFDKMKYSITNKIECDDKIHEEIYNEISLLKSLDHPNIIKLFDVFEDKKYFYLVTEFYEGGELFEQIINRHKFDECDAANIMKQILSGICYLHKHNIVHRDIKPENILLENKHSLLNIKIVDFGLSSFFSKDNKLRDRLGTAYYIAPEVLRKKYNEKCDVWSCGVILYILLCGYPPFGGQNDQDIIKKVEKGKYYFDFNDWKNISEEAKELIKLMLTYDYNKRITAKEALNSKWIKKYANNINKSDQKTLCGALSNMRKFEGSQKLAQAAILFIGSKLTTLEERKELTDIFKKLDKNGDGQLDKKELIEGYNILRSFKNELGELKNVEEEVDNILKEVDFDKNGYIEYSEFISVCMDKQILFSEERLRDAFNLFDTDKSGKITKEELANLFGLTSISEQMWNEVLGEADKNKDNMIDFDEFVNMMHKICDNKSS
Protein kinase 7 (PK7), Plasmodium falciparum 3D7 (PF3D7_0213400), sequence (Q7YTF7 1-343): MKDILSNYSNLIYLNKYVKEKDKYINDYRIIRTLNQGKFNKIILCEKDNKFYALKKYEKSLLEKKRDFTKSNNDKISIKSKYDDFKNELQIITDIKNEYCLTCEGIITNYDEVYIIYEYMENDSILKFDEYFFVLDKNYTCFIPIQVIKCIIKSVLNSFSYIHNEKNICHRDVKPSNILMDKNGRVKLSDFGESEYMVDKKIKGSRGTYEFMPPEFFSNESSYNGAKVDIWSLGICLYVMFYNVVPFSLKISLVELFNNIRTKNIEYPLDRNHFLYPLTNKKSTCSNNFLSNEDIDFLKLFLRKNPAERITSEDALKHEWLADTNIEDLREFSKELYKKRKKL
Plasmodium falciparum protein kinase 6 (PK6, PF3D7_1337100), sequence (Q8IDW1 1-305): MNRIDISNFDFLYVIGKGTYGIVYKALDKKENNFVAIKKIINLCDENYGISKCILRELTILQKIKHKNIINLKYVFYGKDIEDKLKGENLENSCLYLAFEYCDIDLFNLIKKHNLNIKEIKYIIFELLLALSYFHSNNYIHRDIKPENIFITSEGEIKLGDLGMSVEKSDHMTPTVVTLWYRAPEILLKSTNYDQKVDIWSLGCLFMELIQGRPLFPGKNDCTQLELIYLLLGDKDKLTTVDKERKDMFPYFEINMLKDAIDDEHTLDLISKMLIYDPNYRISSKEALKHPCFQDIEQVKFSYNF

Cc1cccc2sc(N(CCCn3ccnc3)C(=O)C=Cc3cccs3)nc12
active: growth inhibition [4] 91%
inactive: growth inhibition [1] 9% | inhibition [2] -6% | inhibition [3] 2% | outcome [5] | outcome [6] | outcome [7] | outcome [8]

CCCCCCn1c(Sc2ccc(C#N)c([N+](=O)[O-])c2)nnc1-c1ccc(OC)cc1
active: growth inhibition [1] 51% | growth inhibition [4] 95%
inactive: inhibition [2] 19% | inhibition [3] 2% | outcome [5] | outcome [6] | outcome [7] | outcome [8]

COc1cc(Cn2ccc3c4c(N)nc(N)nc4ccc32)cc(OC)c1OC
active: growth inhibition [1] 97% | inhibition [2] 66% | growth inhibition [4] 94%
inactive: inhibition [3] 3% | outcome [5] | outcome [6] | outcome [7] | outcome [8]

O=C(Nc1ccnc(N2CCCN(Cc3cccc(O)c3)CC2)c1)c1ccc(F)cc1
inactive: growth inhibition [1] 3% | inhibition [2] 12% | inhibition [3] 4% | outcome [5] | outcome [6] | outcome [7] | outcome [8]
active: growth inhibition [4] 90%

COc1ccc(NC(=O)Nc2ccc(C)c(-c3ccc(C(=O)NCCN4CCCC4)cc3)c2)cc1
inactive: growth inhibition [1] 1% | inhibition [2] 18% | inhibition [3] 3% | outcome [5] | outcome [6] | outcome [7] | outcome [8]
active: growth inhibition [4] 95%

CC(=O)Nc1ccc(-c2nc3ccc(-c4nc5ccc(NC(C)=O)cc5[nH]4)cc3[nH]2)cc1
active: growth inhibition [1] 99% | growth inhibition [4] 99%
inactive: inhibition [2] -13% | inhibition [3] -2% | outcome [5] | outcome [6] | outcome [7] | outcome [8]

CCOc1ccc(C2CCN(CCCCNC(=O)c3ccc(NC(=O)c4ccc(Cl)cc4)cc3)CC2)c(OCC)c1
active: growth inhibition [1] 95% | growth inhibition [4] 101%
inactive: inhibition [2] 14% | inhibition [3] 0% | outcome [5] | outcome [6] | outcome [7] | outcome [8]

CCC(C)CN1CCCN(c2ccc(NC(=O)c3cccs3)cc2)CC1 (stereo not given)
active: growth inhibition [1] 95% | growth inhibition [4] 91%
inactive: inhibition [2] 4% | inhibition [3] -2% | outcome [5] | outcome [6] | outcome [7] | outcome [8]

O=[N+]([O-])c1ccc(Nc2nc(NCc3ccccc3)nc(NN=Cc3ccccc3[N+](=O)[O-])n2)cc1
inactive: inhibition [2] 18% | inhibition [3] -9% | outcome [5] | outcome [6] | outcome [7] | outcome [8]
active: growth inhibition [1] 99% | growth inhibition [4] 101%

COc1c(F)ccc2ncc(Cl)c(CCN3CCC(NCc4ccc5c(n4)NC(=O)CS5)CC3)c12
active: growth inhibition [4] 98%
inactive: growth inhibition [1] 29% | inhibition [2] 30% | inhibition [3] 2% | outcome [5] | outcome [6] | outcome [7] | outcome [8]

CCOc1ccc2c(c1)C(C)(c1ccc3c(c1)C(C)CC(C)(C)N3)CC(C)(C)N2 (stereo not given)
active: growth inhibition [4] 94%
inactive: growth inhibition [1] 3% | inhibition [2] 5% | inhibition [3] -5% | outcome [5] | outcome [6] | outcome [7] | outcome [8]

O=C1NC(=O)C(c2cccc(NC(=O)c3ccncc3)c2)=C1c1ccccc1
inactive: growth inhibition [1] -3% | inhibition [2] 5% | inhibition [3] 3% | outcome [5] | outcome [6] | outcome [7] | outcome [8]
active: growth inhibition [4] 101%

Cc1[nH]c2ccccc2c1C1CCN(CCCCNC(=O)c2ccc(-c3ccc(C#N)cc3)cc2)CC1
inactive: inhibition [2] 19% | inhibition [3] -3% | outcome [5] | outcome [6] | outcome [7] | outcome [8]
active: growth inhibition [1] 97% | growth inhibition [4] 101%

COc1cc(CNCCC(C)C)ccc1OCc1cccc(COc2ccc(CNCCC(C)C)cc2OC)c1
inactive: growth inhibition [1] 20% | inhibition [3] 6% | outcome [5] | outcome [6] | outcome [7] | outcome [8]
active: inhibition [2] 97% | growth inhibition [4] 99%

CC(C)COc1ccc(Cl)cc1Nc1nc(-c2nc3ccccc3[nH]2)cs1
active: growth inhibition [4] 96%
inactive: growth inhibition [1] 29% | inhibition [2] 2% | inhibition [3] 0% | outcome [5] | outcome [6] | outcome [7] | outcome [8]

Cc1cccc(-n2c(Nc3ccc(C)c(Cl)c3)nc3ccc(S(=O)(=O)NC(C)C(C)C)cc32)c1 (stereo not given)
active: growth inhibition [1] 97% | growth inhibition [4] 97%
inactive: inhibition [2] -9% | inhibition [3] 4% | outcome [5] | outcome [6] | outcome [7] | outcome [8]

O=C(NCCCCCN1CCC(c2c[nH]c3ccccc23)CC1)Nc1cccc(I)c1
inactive: growth inhibition [1] 11% | inhibition [3] -8% | outcome [5] | outcome [6] | outcome [7] | outcome [8]
active: inhibition [2] 70% | growth inhibition [4] 99%

COc1cc2nc(N3CCC(CNC(=O)c4ccc(-c5ccc(O)cc5)cc4)CC3)nc(N)c2cc1OC
active: growth inhibition [1] 78% | growth inhibition [4] 102%
inactive: inhibition [2] 34% | inhibition [3] -2% | outcome [5] | outcome [6] | outcome [7] | outcome [8]

COC(=O)c1cccc(CNCc2cccc(-c3cccc(-c4nc5ccc(C(F)(F)F)cc5[nH]4)c3)c2)c1
active: growth inhibition [1] 69% | growth inhibition [4] 102%
inactive: inhibition [2] 7% | inhibition [3] 6% | outcome [5] | outcome [6] | outcome [7] | outcome [8]

COc1ccc2ccccc2c1CNCCCCCCNCc1c(OC)ccc2ccccc12
active: inhibition [2] 99% | growth inhibition [4] 101%
inactive: growth inhibition [1] 35% | inhibition [3] -2% | outcome [5] | outcome [6] | outcome [7] | outcome [8]

CCOc1ccc(C(=O)Nc2cc3c(c(C(F)(F)F)c2)CCNC3)cc1Cl
active: growth inhibition [4] 91%
inactive: growth inhibition [1] 1% | inhibition [2] 4% | inhibition [3] -4% | outcome [5] | outcome [6] | outcome [7] | outcome [8]

Fc1ccc2nc(-c3ccc(-c4ccc(CNCc5cnn(-c6ccccc6)n5)cc4)cc3)[nH]c2c1
active: growth inhibition [4] 98%
inactive: growth inhibition [1] 47% | inhibition [2] 41% | inhibition [3] 1% | outcome [5] | outcome [6] | outcome [7] | outcome [8]

CCN(CCO)CCc1cccc(Nc2nccc(-c3c(-c4ccc(NC(=O)N(CC)CC)cc4)nn4ccccc34)n2)c1
inactive: inhibition [2] 46% | inhibition [3] 2% | outcome [5] | outcome [6] | outcome [7] | outcome [8]
active: growth inhibition [1] 95% | growth inhibition [4] 101%

COc1ccc2ncc(F)c(CCN3C[C@H](CNCc4ccc5ccccc5c4)[C@H](O)C3)c2n1
inactive: inhibition [3] -3% | outcome [5] | outcome [6] | outcome [7] | outcome [8]
active: growth inhibition [1] 78% | inhibition [2] 57% | growth inhibition [4] 100%

COc1cccc(CNC(=O)NC2CCN(c3ccnc(Nc4cc(OC)c(OC)c(OC)c4)n3)C2)c1 (stereo not given)
inactive: inhibition [2] 15% | inhibition [3] -6% | outcome [5] | outcome [6] | outcome [7] | outcome [8]
active: growth inhibition [1] 84% | growth inhibition [4] 93%

CCOC(=O)C(C#N)NC(=O)C=Cc1ccccc1 (stereo not given)
inactive: growth inhibition [1] 9% | inhibition [2] -7% | inhibition [3] 6% | outcome [5] | outcome [6] | outcome [7] | outcome [8]
active: growth inhibition [4] 96%

Cc1ccc(NC(=O)NC2CCN(CCC(NC(=O)Cc3ccccc3)c3ccc(Cl)c(Cl)c3)CC2)cc1 (stereo not given)
active: growth inhibition [4] 100%
inactive: growth inhibition [1] 2% | inhibition [2] 16% | inhibition [3] -1% | outcome [5] | outcome [6] | outcome [7] | outcome [8]

Cc1ccc(OCC2CCN(c3ncc(C(=O)NCCCN4CCCC4=O)cc3Cl)CC2)cc1
active: growth inhibition [1] 71% | growth inhibition [4] 94%
inactive: inhibition [2] 7% | inhibition [3] 0% | outcome [5] | outcome [6] | outcome [7] | outcome [8]

c1ccc(CN2CCCN(c3ccc4c(c3)CCN(Cc3ccc(-c5ncc[nH]5)cc3)CC4)CC2)cc1
active: growth inhibition [1] 73% | growth inhibition [4] 100%
inactive: inhibition [2] 6% | inhibition [3] 2% | outcome [5] | outcome [6] | outcome [7] | outcome [8]

CC(C)Cc1cn(-c2nc(-c3nc4ccccc4[nH]3)cs2)c2ccncc12
active: growth inhibition [1] 99% | growth inhibition [4] 102%
inactive: inhibition [2] 34% | inhibition [3] -2% | outcome [5] | outcome [6] | outcome [7] | outcome [8]

COc1ccc(-c2cccc(NC(=O)c3cccc(C#N)c3)c2)cc1CN1CCN(C)CC1
active: growth inhibition [4] 91%
inactive: growth inhibition [1] 16% | inhibition [2] 25% | inhibition [3] -2% | outcome [5] | outcome [6] | outcome [7] | outcome [8]

O=C1C2=C(Nc3ccccc3SC2c2ccccc2)c2ccccc21 (stereo not given)
inactive: inhibition [2] 5% | inhibition [3] -7% | outcome [5] | outcome [6] | outcome [7] | outcome [8]
active: growth inhibition [1] 94% | growth inhibition [4] 86%

Cc1cccc2[nH]c(-c3cccc(-c4cccc(NC(=O)CN5CCN(C)CC5)c4)c3)nc12
active: growth inhibition [1] 99% | inhibition [2] 76% | growth inhibition [4] 101%
inactive: inhibition [3] -1% | outcome [5] | outcome [6] | outcome [7] | outcome [8]

Cc1[nH]c2ccccc2c1C(=O)CSc1nn(-c2ccccc2)c(=S)s1
active: growth inhibition [1] 99% | growth inhibition [4] 100%
inactive: inhibition [2] -6% | inhibition [3] -1% | outcome [5] | outcome [6] | outcome [7] | outcome [8]

c1cc(-c2ccc(CNCCCN3CCOCC3)cc2)cc(-c2nc3ccccc3[nH]2)c1
active: growth inhibition [4] 100%
inactive: growth inhibition [1] -1% | inhibition [2] 26% | inhibition [3] -2% | outcome [5] | outcome [6] | outcome [7] | outcome [8]

CN1CCN(c2ccnc3cc4ccccc4cc23)CC1
active: growth inhibition [4] 93%
inactive: growth inhibition [1] 49% | inhibition [2] 11% | inhibition [3] -9% | outcome [5] | outcome [6] | outcome [7] | outcome [8]

COCCNCc1ccc(-c2ccc(CNc3ccc4ncccc4c3)cc2)cc1
active: growth inhibition [4] 85%
inactive: growth inhibition [1] 4% | inhibition [2] 41% | inhibition [3] -4% | outcome [5] | outcome [6] | outcome [7] | outcome [8]

Clc1ccc2c(NCc3ccc4c(c3)OCO4)ccnc2c1
active: growth inhibition [1] 97% | growth inhibition [4] 101%
inactive: inhibition [2] 6% | inhibition [3] 1% | outcome [5] | outcome [6] | outcome [7] | outcome [8]

Fc1ccc2nc(-c3cccc(-c4ccc(CNCc5ccccc5)cc4)c3)[nH]c2c1
active: growth inhibition [1] 89% | growth inhibition [4] 102%
inactive: inhibition [2] 27% | inhibition [3] -1% | outcome [5] | outcome [6] | outcome [7] | outcome [8]

C[C@H](NC(=O)[C@H](Cc1ccccc1)NC(=O)OC(C)(C)C)C(=O)N[C@@H](CC1CCCCC1)C(O)CN (stereo not given in full)
inactive: inhibition [2] -4% | inhibition [3] -5% | outcome [5] | outcome [6] | outcome [7] | outcome [8]
active: growth inhibition [1] 64% | growth inhibition [4] 96%
